{"source": "PubChem BioAssay AID1159580", "about": "(chemical genetic matrix, 2015)", "test": "chemical genetic growth profiling, strain panel (AID 1159580);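 note: tested at 20 µM; growth read once vehicle control cultures reached saturation at 30 °C; 1 = growth at the plate median or of vehicle wells; lower values mean less growth of the strain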", "conditions": "S. cerevisiae deletion strains, growth OD", "note": "Values joined by “and” are separate entries in the source; they are usually repeats but may differ in a detail not shown here. Equal values may be shown once. Out of some 5,500 compounds screened, about 2,000 (36%) were called active. Inconclusive results (about 18%) are left out. Cut-off read from the data, not from the text of the source: active = normalized growth mostly below about 0.91 (no sharp cut-off); inconclusive = no clear call, values can overlap the other calls; inactive = mostly above about 0.92. Some of the results follow."}
{"smiles": "Cc1cc2cc3c(C)cc(=O)oc3c(C)c2o1", "values": [{"measurement": "normalized growth", "setting": "locus YAL013W, strain DEP1, stronger effect = lower value", "value": "0.965 (inactive)"}, {"measurement": "normalized growth", "setting": "locus YAL021C, strain ccr4, stronger effect = lower value", "value": "0.992 (inactive)"}, {"measurement": "normalized growth", "setting": "locus YAL026C, strain drs2, stronger effect = lower value", "value": "0.949 (inactive)"}, {"measurement": "normalized growth", "setting": "locus YAL030W, strain snc1, stronger effect = lower value", "value": "1.01 (inactive)"}, {"measurement": "normalized growth", "setting": "locus YBL061C, strain skt5, stronger effect = lower value", "value": "0.997 (inactive)"}, {"measurement": "normalized growth", "setting": "locus YBR009C, strain hhf1, stronger effect = lower value", "value": "0.937 (inactive)"}, {"measurement": "normalized growth", "setting": "locus YBR021W, strain FUR4, stronger effect = lower value", "value": "1 (inactive)"}, {"measurement": "normalized growth", "setting": "locus YBR023C, strain chs3, stronger effect = lower value", "value": "0.968 (inactive)"}, {"measurement": "normalized growth", "setting": "locus YBR171W, strain sec66, stronger effect = lower value", "value": "0.959 (inactive)"}, {"measurement": "normalized growth", "setting": "locus YBR229C, strain ROT2, stronger effect = lower value", "value": "0.967 (inactive)"}, {"measurement": "normalized growth", "setting": "locus YBR231C, strain swc5, stronger effect = lower value", "value": "0.993 (inactive)"}, {"measurement": "normalized growth", "setting": "locus YBR279W, strain paf1, stronger effect = lower value", "value": "0.949 (inactive)"}, {"measurement": "normalized growth", "setting": "locus YCL011C, strain gbp2, stronger effect = lower value", "value": "0.955 (inactive)"}, {"measurement": "normalized growth", "setting": "locus YCL016C, strain dcc1, stronger effect = lower value", "value": "0.939 (inactive)"}, {"measurement": "normalized growth", "setting": "locus YCL029C, strain bik1, stronger effect = lower value", "value": "0.958 (inactive)"}, {"measurement": "normalized growth", "setting": "locus YCL061C, strain MRC1, stronger effect = lower value", "value": "1 (inactive)"}, {"measurement": "normalized growth", "setting": "locus YCL069W, strain vba3, stronger effect = lower value", "value": "0.955 (inactive)"}, {"measurement": "normalized growth", "setting": "locus YCR088W, strain abp1, stronger effect = lower value", "value": "0.987 (inactive)"}, {"measurement": "normalized growth", "setting": "locus YDL005C, strain med2, stronger effect = lower value", "value": "0.993 (inactive)"}, {"measurement": "normalized growth", "setting": "locus YDL035C, strain GPR1, stronger effect = lower value", "value": "0.92 (inactive)"}, {"measurement": "normalized growth", "setting": "locus YDL040C, strain nat1, stronger effect = lower value", "value": "1 (inactive)"}, {"measurement": "normalized growth", "setting": "locus YDL074C, strain BRE1, stronger effect = lower value", "value": "0.832 (inactive)"}, {"measurement": "normalized growth", "setting": "locus YDL101C, strain DUN1, stronger effect = lower value", "value": "0.933 (inactive)"}, {"measurement": "normalized growth", "setting": "locus YDL134C, strain PPH21, stronger effect = lower value", "value": "0.951 (inactive)"}, {"measurement": "normalized growth", "setting": "locus YDL185W, strain tfp1, stronger effect = lower value", "value": "0.958 (inactive)"}, {"measurement": "normalized growth", "setting": "locus YDL192W, strain arf1, stronger effect = lower value", "value": "0.966 (inactive)"}, {"measurement": "normalized growth", "setting": "locus YDR001C, strain nth1, stronger effect = lower value", "value": "0.984 (inactive)"}, {"measurement": "normalized growth", "setting": "locus YDR069C, strain doa4, stronger effect = lower value", "value": "1.02 (inactive)"}, {"measurement": "normalized growth", "setting": "locus YDR101C, strain arx1, stronger effect = lower value", "value": "0.951 (inactive)"}, {"measurement": "normalized growth", "setting": "locus YDR137W, strain rgp1, stronger effect = lower value", "value": "1.03 (inactive)"}, {"measurement": "normalized growth", "setting": "locus YDR150W, strain NUM1, stronger effect = lower value", "value": "0.993 (inactive)"}, {"measurement": "normalized growth", "setting": "locus YDR159W, strain sac3, stronger effect = lower value", "value": "0.996 (inactive)"}, {"measurement": "normalized growth", "setting": "locus YDR162C, strain NBP2, stronger effect = lower value", "value": "0.956 (inactive)"}, {"measurement": "normalized growth", "setting": "locus YDR195W, strain ref2", "value": "1.28 [resistant] (active)"}, {"measurement": "normalized growth", "setting": "locus YDR297W, strain sur2, stronger effect = lower value", "value": "1.01 (inactive)"}, {"measurement": "normalized growth", "setting": "locus YDR318W, strain mcm21, stronger effect = lower value", "value": "0.94 (inactive)"}, {"measurement": "normalized growth", "setting": "locus YDR334W, strain swr1, stronger effect = lower value", "value": "1 (inactive)"}, {"measurement": "normalized growth", "setting": "locus YDR335W, strain msn5, stronger effect = lower value", "value": "1 (inactive)"}, {"measurement": "normalized growth", "setting": "locus YDR388W, stronger effect = lower value", "value": "0.956 (inactive)"}, {"measurement": "normalized growth", "setting": "locus YDR392W, strain spt3, stronger effect = lower value", "value": "0.875 (inactive)"}, {"measurement": "normalized growth", "setting": "locus YDR502C, strain sam2, stronger effect = lower value", "value": "0.957 (inactive)"}, {"measurement": "normalized growth", "setting": "locus YEL003W, strain gim4, stronger effect = lower value", "value": "0.972 (inactive)"}, {"measurement": "normalized growth", "setting": "locus YEL037C, strain rad23, stronger effect = lower value", "value": "0.949 (inactive)"}, {"measurement": "normalized growth", "setting": "locus YEL061C, strain CIN8 (second series), stronger effect = lower value", "value": "0.989 (inactive)"}, {"measurement": "normalized growth", "setting": "locus YEL061C, strain CIN8, stronger effect = lower value", "value": "0.98 (inactive)"}, {"measurement": "normalized growth", "setting": "locus YER015W, strain faa2, stronger effect = lower value", "value": "0.981 (inactive)"}, {"measurement": "normalized growth", "setting": "locus YER016W, strain bim1, stronger effect = lower value", "value": "1 (inactive)"}, {"measurement": "normalized growth", "setting": "locus YER110C, stronger effect = lower value", "value": "0.969 (inactive)"}, {"measurement": "normalized growth", "setting": "locus YER111C, strain swi4, stronger effect = lower value", "value": "0.991 (inactive)"}, {"measurement": "normalized growth", "setting": "locus YER155C, strain BEM2 (second series), stronger effect = lower value", "value": "0.926 (inactive)"}, {"measurement": "normalized growth", "setting": "locus YER155C, strain BEM2, stronger effect = lower value", "value": "0.982 (inactive)"}, {"measurement": "normalized growth", "setting": "locus YER167W, strain BCK2, stronger effect = lower value", "value": "0.975 (inactive)"}, {"measurement": "normalized growth", "setting": "locus YFR010W, strain ubp6, stronger effect = lower value", "value": "0.965 (inactive)"}, {"measurement": "normalized growth", "setting": "locus YGL078C, strain dbp3, stronger effect = lower value", "value": "0.982 (inactive)"}, {"measurement": "normalized growth", "setting": "locus YGL086W, strain mad1, stronger effect = lower value", "value": "0.973 (inactive)"}, {"measurement": "normalized growth", "setting": "locus YGL167C, strain pmr1, stronger effect = lower value", "value": "1.01 (inactive)"}, {"measurement": "normalized growth", "setting": "locus YGL173C, strain kem1, stronger effect = lower value", "value": "0.997 (inactive)"}, {"measurement": "normalized growth", "setting": "locus YGL227W, strain vid30, stronger effect = lower value", "value": "0.999 (inactive)"}, {"measurement": "normalized growth", "setting": "locus YGL240W, strain doc1, stronger effect = lower value", "value": "0.98 (inactive)"}, {"measurement": "normalized growth", "setting": "locus YGL248W, strain PDE1, stronger effect = lower value", "value": "0.929 (inactive)"}, {"measurement": "normalized growth", "setting": "locus YGL253W, strain hxk2, stronger effect = lower value", "value": "0.953 (inactive)"}, {"measurement": "normalized growth", "setting": "locus YGR078C, strain PAC10, stronger effect = lower value", "value": "0.879 (inactive)"}, {"measurement": "normalized growth", "setting": "locus YGR135W, strain pre9, stronger effect = lower value", "value": "0.905 (inactive)"}, {"measurement": "normalized growth", "setting": "locus YGR229C, strain SMI1, stronger effect = lower value", "value": "0.867 (inactive)"}, {"measurement": "normalized growth", "setting": "locus YGR252W, strain gcn5, stronger effect = lower value", "value": "0.917 (inactive)"}, {"measurement": "normalized growth", "setting": "locus YHR013C, strain ard1, stronger effect = lower value", "value": "0.877 (inactive)"}, {"measurement": "normalized growth", "setting": "locus YHR027C, strain rpn1, stronger effect = lower value", "value": "1 (inactive)"}, {"measurement": "normalized growth", "setting": "locus YHR030C, strain SLT2, stronger effect = lower value", "value": "0.908 (active) and 0.94 (inactive)"}, {"measurement": "normalized growth", "setting": "locus YHR079C, strain IRE1 (second series), stronger effect = lower value", "value": "0.981 (inactive)"}, {"measurement": "normalized growth", "setting": "locus YHR079C, strain IRE1, stronger effect = lower value", "value": "0.948 (inactive)"}, {"measurement": "normalized growth", "setting": "locus YHR094C, strain hxt1, stronger effect = lower value", "value": "0.992 (inactive)"}, {"measurement": "normalized growth", "setting": "locus YHR129C, strain ARP1, stronger effect = lower value", "value": "0.967 (inactive)"}, {"measurement": "normalized growth", "setting": "locus YHR142W, strain chs7, stronger effect = lower value", "value": "0.944 (inactive)"}, {"measurement": "normalized growth", "setting": "locus YHR200W, strain rpn10, stronger effect = lower value", "value": "0.941 (inactive)"}, {"measurement": "normalized growth", "setting": "locus YIL066C, strain RNR3, stronger effect = lower value", "value": "0.918 (inactive)"}, {"measurement": "normalized growth", "setting": "locus YIL073C, strain SPO22, stronger effect = lower value", "value": "0.888 (inactive)"}, {"measurement": "normalized growth", "setting": "locus YIL125W, strain kgd1, stronger effect = lower value", "value": "1 (inactive)"}, {"measurement": "normalized growth", "setting": "locus YIR030C, strain dcg1, stronger effect = lower value", "value": "0.988 (inactive)"}, {"measurement": "normalized growth", "setting": "locus YJL092W, strain hpr5, stronger effect = lower value", "value": "0.978 (inactive)"}, {"measurement": "normalized growth", "setting": "locus YJL095W, strain BCK1 (second series), stronger effect = lower value", "value": "0.988 (inactive)"}, {"measurement": "normalized growth", "setting": "locus YJL095W, strain BCK1, stronger effect = lower value", "value": "0.752 (active) and 0.891 (inactive)"}, {"measurement": "normalized growth", "setting": "locus YJL115W, strain asf1, stronger effect = lower value", "value": "0.991 (inactive)"}, {"measurement": "normalized growth", "setting": "locus YJL129C, strain trk1, stronger effect = lower value", "value": "1.02 (inactive)"}, {"measurement": "normalized growth", "setting": "locus YJL134W, strain LCB3, stronger effect = lower value", "value": "0.977 (inactive)"}, {"measurement": "normalized growth", "setting": "locus YJL154C, strain vps35, stronger effect = lower value", "value": "0.99 (inactive)"}, {"measurement": "normalized growth", "setting": "locus YJL164C, strain tpk1, stronger effect = lower value", "value": "0.95 (inactive)"}, {"measurement": "normalized growth", "setting": "locus YJL166W, strain qcr8, stronger effect = lower value", "value": "0.989 (inactive)"}, {"measurement": "normalized growth", "setting": "locus YJL187C, strain SWE1 (second series), stronger effect = lower value", "value": "0.91 (inactive)"}, {"measurement": "normalized growth", "setting": "locus YJR043C, strain POL32, stronger effect = lower value", "value": "0.89 (inactive)"}, {"measurement": "normalized growth", "setting": "locus YJR066W, strain TOR1, stronger effect = lower value", "value": "0.89 (inactive)"}, {"measurement": "normalized growth", "setting": "locus YJR075W, strain HOC1, stronger effect = lower value", "value": "0.946 (inactive)"}]}
